PvdQ inh – blocks Pseudomonas aeruginosa PvdQ acylase activity; purified PvdQ acylase, fluorescence plate reader; inhibition, % at 10 µM; 340,000 compounds, 0.063% hits; AID 488965; in the data active means inhibition above about 30%, passing the limit was not always enough; inconclusive means no clear call, values can overlap the other calls;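 further: 0% = vehicle neutral wells and 100% = reference inhibitor wells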
N-glyco inh – N-linked glycosylation inhibition; D54 ERlucT glycosylation luciferase reporter, 24 h; percent of 100 nM tunicamycin response; reporter increase, % at 12.5 µM; 360,000 compounds, 0.23% hits; AID 588692;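 active means mean luciferase reporter signal, scaled so untreated is 0 and the glycosylation-blocking control 100, at or above a set limit in every replicate; inconclusive means mean reaches the limit but not every replicate does; inactive means mean below the limit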;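 further: luciferase carries N-glycosylation sites so blocking glycosylation raises the light; 0% = median of neutral control wells and 100% = median of 100 nM tunicamycin wells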
Wnt act – activates Wnt/beta-catenin signaling in a reporter cell assay; 300,000 compounds, 1.2% hits; activator, plate reader; activation, % at 9.35 µM; AID 743398; in the data active means activation above about 30%, passing the limit was not always enough; inconclusive means no clear call, values can overlap the other calls;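 further: 0% = neutral control wells and 100% = positive control wells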
Vif inh – blocks HIV Vif function; HEK293T cells, Vif self-association by quenched fluorescence, imaging, 24 h; inhibition, % at 7.49 µM; 340,000 compounds, 0.35% hits; in the data active means inhibition above about 50%, passing the limit was not always enough; inconclusive means no clear call, values can overlap the other calls; inactive means below about 31%
esBAF inh – inhibitors of esBAF chromatin remodeling in mouse ES cells; Bmi1-luciferase knock-in reporter, 24 h; 100% = twice the neutral-well signal; reporter increase, % at 12.5 µM; 350,000 compounds, 2% hits; AID 602393; in the data active means activation above about 40%; inconclusive means no clear call, values can overlap the other calls;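 further: 0% = median of the plate's neutral control wells and 100% = double that signal; a rise in the Bmi1 reporter signal indicates esBAF inhibition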
MITF act – activators of MITF-driven TRPM1 promoter activity in SK-MEL-5 cells; SK-MEL-5 TRPM1-promoter luciferase, 24 h; % of positive control, neutral wells = 0; activation, % at 12.5 µM; 300,000 compounds, 0.75% hits;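 active means mean activation of at least 80% with every replicate also reaching 80%; inconclusive means mean reaches 80% but some replicate falls short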;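 further: 0% = neutral control wells and 100% = parthenolide positive control wells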
* marks the source's active call; other numbers are inactive results; ? = inconclusive; . = not tested or not shown. Sampled rows, rich in hits. Any-hit rate of the full collection: about 2.9%.

SMILES	PvdQ inh	N-glyco inh	Wnt act	Vif inh	esBAF inh	MITF act
CCN(Cc1ccncc1)C(=O)c1cc(COc2ccc(C)c(C)c2)on1	-7.7	-5.2	0.7	3.3	8.4	4.3
COc1cccc(C2NC(=S)NC3=C2CCc2ccccc23)c1 (stereo unspecified)	7.4	0.6	-0.9	9.0	.	-0.1
C[C@H](CCC(=O)O)[C@H]1CC[C@H]2[C@@H]3CC[C@@H]4C[C@H](O)CC[C@]4(C)[C@H]3CC[C@]12C	-15.8	1.9	-1.6	1.7	-2.2	-6.9
CC(=O)N(C[C@H]1N[C@H](CO)[C@@H]1c1ccc(-c2cccnc2)cc1)C1CCCC1	.	.	.	.	-1.0	.
COC(=O)c1ccccc1NC(=O)N1CCc2ccc(NC(=O)c3ccccn3)cc2C1	8.1	2.9	28.4	-14.2	?	47.0
Cc1cc(C)n(-c2nc3ccccc3c(=O)n2OCC(=O)OCc2ccccc2)n1	1.5	-0.2	1.6	-3.2	48.4*	-14.5
COc1cc(-c2cc(=O)c3c(O)cc(O)cc3o2)ccc1O	.	-4.5	.	4.0	32.4	.
CCC(=O)Nc1sc2c(c1C(N)=O)CCN(Cc1ccccc1)C2	-14.8	2.3	39.3*	33.0	31.0	.
Cc1ccc(NC(=S)N=Nc2c(O)[nH]c3ccccc23)cc1	6.5	9.1	15.7	-4.5	.	-2.1
COc1ccc(S(=O)(=O)Nc2ccc3c(c2)CC(=O)N([C@@H](C)CO)C[C@H](C)[C@@H](CN(C)C(=O)Nc2ccc4c(c2)OCO4)O3)cc1	.	.	.	.	-4.0	.
COc1ccc2nc(Nc3ccccc3)sc2c1	-5.4	-6.3	14.2	1.3	36.8	94.7*
COc1ccc(/C=C/C(=O)c2ccc(O)cc2)cc1	20.3	2.7	0.8	19.4	17.0	46.8
CN(C)c1ccc2c(c1)[C@@H]1C[C@@H](CC(=O)NCc3ccc(-c4ccccc4)cc3)O[C@H](CO)[C@@H]1O2	.	.	.	.	9.9	.
CN(C(=S)NCCN1CCOCC1)C(c1ccccc1)c1ccccc1	0.9	3.0	41.8*	17.7	.	-4.7
Cc1cc(Cl)n2c(nc3ccccc32)c1C#N	-2.2	-5.4	5.3	35.1	.	-80.7
CCOC(=O)C1=C(CSc2nc(-c3ccccc3)ccc2C#N)OC(N)=C(C#N)C1c1ccccc1 (stereo unspecified)	12.1	-5.1	25.2	34.1	?	3.0
CCOc1ccc2nc(N3C(=O)CNC3=S)sc2c1	-1.3	-6.9	50.6*	3.8	-12.6	.
O=C1C=CC(=O)N1c1ccccc1N1C(=O)C=CC1=O	-23.2	0.7	-0.4	157.1*	-15.4	-93.8
CCN(CC)C(=O)Oc1ccc2c(=O)c(-c3ccc(OC)cc3)c(C)oc2c1	-11.1	-4.9	.	-7.3	14.8	-6.1
Cc1nn(C)c(C)c1/C=C/C(=O)c1ccccc1	-9.3	-2.4	.	-0.9	.	60.4
O=C(NC1CCCCC1)c1cc(Cl)ccc1[N+](=O)[O-]	61.6*	0.2	.	-3.9	.	-8.0
COc1ccc2c(=O)c(-c3ccc4c(c3)OCO4)coc2c1	-10.7	-19.0	39.8*	.	-40.9	-4.7
CN(C)c1ccc(C(=O)/C=C/c2cccnc2)cc1	10.6	-1.2	-0.9	4.1	63.0*	2.1
C[C@H](CO)N1C[C@H](C)[C@H](CN(C)Cc2ccccc2)Oc2c(NS(C)(=O)=O)cccc2C1=O	.	.	.	.	1.6	.
CC(C)(c1ccccc1)c1ccc(OCc2ccc(C(=O)O)o2)cc1	14.3	0.6	38.2*	11.3	-2.3	88.0*
SMILES	PvdQ inh	N-glyco inh	Wnt act	Vif inh	esBAF inh	MITF act
CCOc1ccc(-c2noc(-c3csc([C@@H]4C[C@H](O)[C@@H](CO)O4)n3)n2)cc1	.	3.8	-1.5	-12.4	80.8*	.
O=C(CC(F)(F)F)N1C[C@@H]2[C@H](c3ccccc31)[C@H](CO)N2CC1CCOCC1	.	.	.	.	-5.8	.
COc1ccc(-c2noc(-c3csc([C@@H]4C[C@H](O)[C@@H](CO)O4)n3)n2)cc1OC	.	3.6	13.2	.	37.3	.
CCN(CC)C(=O)c1cccc(-c2csc(C(O)c3ccco3)n2)c1 (stereo unspecified)	.	-3.5	-2.3	13.4	-1.5	.
CC(C)NC(=O)Nc1ccc2c(c1)C(=O)N([C@@H](C)CO)C[C@@H](C)[C@H](CN(C)CC1CC1)OCCCC[C@@H](C)O2	.	.	.	.	-1.6	.
C[C@H](CO)N1C[C@H](C)[C@H](CN(C)C(=O)Nc2ccc3c(c2)OCO3)Oc2c(NS(=O)(=O)c3ccccc3)cccc2C1=O	.	.	.	.	67.6*	.
O=C(Cc1ccncc1)NCC[C@@H]1CC[C@@H](NC(=O)Nc2cccc(F)c2)[C@@H](CO)O1	.	.	.	.	-3.7	.
O=C(N/N=C/c1c[nH]c2ccccc12)c1ccccc1Cl	-7.2	0.9	4.8	-5.2	21.9	-4.9

High-throughput results as filed in PubChem.
